The source of these data is ChEMBL document CHEMBL4513216, “Probing the Open Global Health Chemical Diversity Library for Multistage-Active Starting Points for Next-Generation Antimalarials” (ACS Infect Dis, 2020).

In all, about 69,000 compounds went through this assay and about 8,600 (12%) showed an effect of 50% or more. The list comes from a sample in which strong results are over-represented; it also holds similar structures and randomly drawn compounds.

The subject of the assay is Plasmodium berghei. Put plainly: Screen against P. berghei liver stage (PbLuc), transformed with Luciferase, at 10uM. Type of assay: functional, HepG2. The settings on record: tested at 10 uM.
As for `O=C(CCc1ccc2c(c1)OCO2)N1CCCCC1Cn1cccn1` (stereo not given), the INHIBITION is reported as -0.219%.
For `O=C(NC1CCCC1)N1CC[C@H]2[C@H]1CCN2c1nncs1` the value was 26%.
As for `CC(NC(=O)NCc1cccnc1N(C)C)c1ccc(F)cc1` (stereo not given), the INHIBITION is recorded as -12.1%.
In the case of `Cc1c(S(=O)(=O)N2CCCCC2c2nnc(-c3cccs3)o2)cnn1C` (stereo not given), the INHIBITION was -11.28%.
In the case of `Cc1nc(CN2C(=O)CCC23CCN(Cc2cccn2C)CC3)cs1`, the INHIBITION is 29.3%.
For the compound `CN(C)c1ncccc1N(C)C(=O)Cn1cc(-c2ccccc2)nn1`, the INHIBITION is on record as -0.85%.
For `CC(C)NC(=O)N1Cc2nccn2CC(CN2CCCC2)C1` (stereo not given) the value was 73%; for `N#Cc1ccccc1Cn1cncn1`, 25.3%.
Then `COCCC1CCN(CC(C)n2cnc3ccccc32)CC1` (stereo not given), with -3.47%.
On to `NC(=O)COc1cccc(C(=O)NCc2ccc(Cl)s2)c1`, for which the INHIBITION turned out to be 3.03%.
Then `CCC(C)NC(=O)c1nnn(-c2cccc3c2CCN(C)C3)c1C` (stereo not given), with 51.7%.
For `CN(C)C(=O)CN1CCC2(CC1)C[C@@H](O)[C@H](c1ccccc1)NC2=O` the value was 22%; for `Cc1cc(-c2cnn(CCNC(=O)Cc3ccccn3)c2C2CC2)on1`, 60.4%.
Then `Cc1cc(C(=O)NCc2cccs2)nc(N2CCCC2)n1`, with -2.28%; and `c1ccc2oc(N3CCn4c(nnc4C4CC4)C3)nc2c1`, with 68.4%.
Consider `CC(C)CC(=O)N1CC(=O)c2sc(NCCc3ccccc3)nc2C1`, for which the INHIBITION turned out to be 35.2%.
With `COCCC1COC2(CCN(C(=O)c3ccsc3)CC2)C1` (stereo not given), the INHIBITION was found to be 57.9%.
Consider `CC(C)C(=O)NCc1ccc(N(C)C)cc1`, for which the INHIBITION came to -51.5%.
Then `c1ccc(CN2CCc3c(COCC4CC4)cncc3C2)nc1`, with 23.5%.
Turning to `Cc1nc(C)n(CC2CN(Cc3cccnc3)Cc3nccn3C2)n1` (stereo not given), the INHIBITION was 25.1%.
For `c1cnn(Cc2cnc3n2CCN(CC2CCCCC2)C3)c1` the value was 59%; for `O=c1[nH]cnc2c1CCN(S(=O)(=O)c1cccc(OC(F)(F)F)c1)C2`, -23.7%; for `CN1CCC2(CCCN(S(=O)(=O)c3ccc(-c4cnco4)s3)C2)C1` (stereo not given), 37.3%.
For the compound `Cc1ccc(S(=O)(=O)N2C[C@H]3C[C@H](NC(=O)c4cc[nH]n4)[C@H]3C2)cc1`, the INHIBITION is 64.1%.
For `Cc1ccc2cc(C(=O)N3CCCN(C)CC3)ccc2n1` the value was 48%; for `CS(=O)(=O)N1CCC(NC(=O)COc2ccc(Br)cc2Cl)CC1`, 45.1%.
For `CCS(=O)(=O)N1CCC(c2nc(C)c(C)c(N3CCCC3)n2)CC1` the value was 22.35%; for `Cc1noc(CCNC(=O)NCc2ccc(N3CCCCC3)cc2)n1`, -95.7%; for `COc1cccc(CN2CCOC(c3cnccn3)C2)c1F` (stereo not given), -18.9%.
For `CCN1CCCC12CCN(C(=O)c1ccsc1)CC2` the value was 36.9%; for `O=c1c2cccc(Cl)c2ncn1C1CCNC1` (stereo not given), 56.3%; for `c1cnn(Cc2nnc3n2CCCN(c2nccs2)C3)c1`, 53.9%.
In the case of `O=C(C1CCOCC1)N1CCOC(CC2CCCCC2)C1` (stereo not given), the INHIBITION came to 54.8%.
Turning to `COc1cccc(CCC2CCCN(C(=O)c3ccc(OC)o3)C2)c1` (stereo not given), the INHIBITION turned out to be 68.3%.
For `Cc1ccc(C(=O)N2CCCS2(=O)=O)cc1Cl`, the INHIBITION was 21.1%.
Regarding `O=S(=O)(c1ccc(F)cc1)N1CCCCC1c1cc[nH]n1` (stereo not given), the INHIBITION is listed as 13%.
Then `CC(C)c1nc(C2CCCN2C(=O)c2cc(Cl)c[nH]2)no1` (stereo not given), with 6.09%.
On to `CN1CCCC(CNS(=O)(=O)N2CCc3ccccc3C2)C1` (stereo not given), for which the INHIBITION is reported as 57.8%.
Then `CN(C)C(=O)COC1COC2(CCN(c3cnccn3)CC2)C1` (stereo not given), with 21.6%; and `COCC1CN(C(=O)c2ccco2)Cc2cn(C)nc21` (stereo not given), with -30.6%; and `Cc1sc(C(=O)O)cc1S(=O)(=O)Nc1c(F)cccc1-n1cccn1`, with -28.8%.
As to `c1cnc(N2CCCC3(COCCN(CC4CC4)C3)C2)nc1` (stereo not given), the INHIBITION was -6.23%.
For `CCc1nnc(C2Cc3ccccc3CN2Cc2ncc(Cl)n2C)o1` (stereo not given) the value was 1.84%.
For `COC1(CNC(=O)c2ccc3nsnc3c2)CCSC1` (stereo not given) the value was -3.83%; for `CC(C)NC(=O)Nc1cccc2c1CCN(S(C)(=O)=O)C2`, 45.7%; for `Cc1ccc2cc(C(=O)NCCN3CCS(=O)(=O)CC3)c(C)nc2c1`, 74.7%.
For `CCC(=O)CNC(=O)CCn1nc2ccccn2c1=O` the value was 69.8%.
As to `Cn1nc2c(cc1=O)CN(c1ncnc3ccsc13)CC2`, the INHIBITION was 34.6%.
For `CC(C)c1nc(CN(C)C(=O)[C@H](N)Cc2ccc(Cl)cc2)cs1` the value was 17.2%; for `Cc1ccc(-c2c[nH]c([C@@H]3COCCN3Cc3ncc[nH]3)n2)cc1`, 46.6%; for `Cc1cccc(CN2C[C@@H]3CN(Cc4ccoc4)CCO[C@@H]3C2)n1`, 23.3%.
With `Cc1nnn2c1COC(CNCc1ccccn1)C2` (stereo not given), the INHIBITION is listed as 39.3%.
Regarding `Cc1nc(Nc2nnc(C)s2)cc(C2CCCN2c2ccncn2)n1` (stereo not given), the INHIBITION was found to be 25.6%.
Then `Cc1cccc(CSc2ncc(Cl)c(C(=O)O)n2)c1`, with 12.1%; and `CCN(CC)C(=O)Cn1cc(-c2nc(-c3ccccc3C)no2)nn1`, with -19.1%; and `c1cc2ccc(N3CCN(Cc4ccc5c(c4)OCO5)CC3)nc2[nH]1`, with 44.7%.
For `COc1ccc(NC(=O)Cn2ccc3c(=O)n(C)ccc32)cc1OC` the value was -14.2%.
Take `CSc1ccccc1C(=O)N1C[C@@H]2CC[C@H]1CN(C(=O)N(C)C)C2`: the INHIBITION is listed as 21.2%.
Then `O=C1Nc2ccccc2/C1=C1\CCCCCN1`, with -2.09%; and `N#CCc1ccc(NC(=O)Cn2cc(I)cn2)cc1`, with 36.6%.
For `Cn1ccnc1SCC(=O)NCc1ccc2c(c1)CCC(=O)N2` the value was 34.2%; for `CC(C)NC(=O)[C@H]1C[C@H]2CN(C(=O)NC(C)C)C[C@@H]1O2`, 24%.
Then `O=C(CCc1cc2n(n1)CCN(Cc1ccncc1)C2)N1CCCC1`, with 33.5%; and `CCc1nc(CN2CCCN(C(=O)CCc3ccco3)CC2)cs1`, with 73.1%.
For the compound `CCS(=O)(=O)N1CCC2(CC1)CC(CC(=O)NC1CC1)c1ccccc12` (stereo not given), the INHIBITION worked out at -5.22%.
